# Screening results deposited in PubChem BioAssay by National Center for Advancing Translational Sciences (NCATS).
# Pf growth 48h: Primary qHTS for delayed death inhibitors of the malarial parasite plastid, 48 hour incubation; 5.9% of 310,000 active; AID 504832, 2011; P. falciparum luciferase growth in erythrocytes, 48 h; Potency, µM (doses to about 28.7 µM), inactives show at the top dose activity change, negative = inhibition, hits mostly inhibitors; further: on the % scale 0 is the no-effect control and ±100 the full control effect
#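 Luciferase-expressing parasites in RBCs, 2% Hct / 0.1% parasitemia final; RPMI 1640 + 0.5% Albumax; 37 C, 5% CO2, one generation; luminescence read-out, lower signal = inhibition.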
# Vaccinia mCherry: qHTS for Stage-Specific Inhibitors of Vaccinia Orthopoxvirus: mCherry Reporter Primary qHTS | 0.63% of 310,000 active | AID 720579, 2013 | Potency, µM (top dose mostly 36.5 µM), for inactives: at the highest dose activity change, negative = inhibition, most hits filed as inhibitors | Vaccinia virus mCherry reporter infection, fluorescence; calls by dose curve; tested in A549 cells; further: on the % scale 0 is the no-effect control and ±100 the full control effect; nearly all actives have a fitted effect of over 35% in size
# HCV inhibitor: qHTS Assay for Inhibitors of Hepatitis C Virus (HCV); Huh7.5.1 HCVcc-Cre infection, luciferase reporter, 44 h; 3.4% of 340,000 active; Potency, µM (series often up to 41.8 µM), for inactives: at the top dose activity change, negative = inhibition, most hits filed as inhibitors; further: on the % scale 0 is the no-effect control and ±100 the full control effect
#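 Reporter virus HCVcc-Cre (~0.5 moi) infects cells exposed to compound; seeding density 1,000 cells/well with 4 h settling beforehand. Luminescence, 15 sec read, taken 44 h post-infection following a 15 min RT substrate incubation.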
# NS1 inh: qHTS Assay for Inhibitors of Influenza NS1 Protein Function; 0.4% of 270,000 active; AID 2326, 2010; Potency, µM (top dose mostly 46.1 µM), without a hit: at the top dose activity, positive = more growth; calls by dose curve; further: actives are rising curves; nearly all actives have a fitted effect of over 50% in size
#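 Growth recovery, yeast-based: influenza A NS1 expressed in S. cerevisiae causes slow growth, and suppressors are detected by OD600. The parent strain without NS1 is used as positive control.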
# Pf growth 96h: Primary qHTS for delayed death inhibitors of the malarial parasite plastid, 96 hour incubation | P. falciparum luciferase reporter growth, 96 h | Potency, µM (series often up to 28.7 µM), inactives show at the highest dose activity change, negative = inhibition, usual class: inhibitors | 6.9% of 320,000 active; further: on the % scale 0 is the no-effect control and ±100 the full control effect
#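 Plates of compound plus infected erythrocytes (2% hematocrit, 0.05% parasitemia final) incubate 96 hours, 37 C, 5% CO2. Detection reagent added; reduced luminescence from the parasites' luciferase reporter flags inhibition.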
# Vaccinia Venus: qHTS for Stage-Specific Inhibitors of Vaccinia Orthopoxvirus: Venus Reporter Primary qHTS; Vaccinia virus Venus reporter expression, fluorescence; Potency, µM (top dose mostly 36.5 µM), for inactives: at the top dose activity change, negative = inhibition, usual class: inhibitors; 0.46% of 330,000 active; calls by dose curve; tested in A549 cells; further: on the % scale 0 is the no-effect control and ±100 the full control effect; nearly all actives have a fitted effect of over 30% in size
# Starred values were filed as active, the others as inactive; i = inactive; ? = inconclusive; nt = no result given; [ ] = dose if it differs, or a comment. Hits are enriched below; roughly 11% of the tested compounds scored in any of these assays. Unless noted, the call rests on the fitted dose curve; in most records, active means well fitted inhibition curve with a large enough effect; inconclusive means small, poorly fitted or top-dose-only effect, or another doubt; inactive means no such curve, though single readings can be large or run the other way. Potency means the concentration at half of the fitted maximal effect.
SMILES,Pf growth 48h,Vaccinia mCherry,HCV inhibitor,NS1 inh,Pf growth 96h,Vaccinia Venus
O=C(COC(=O)c1n[nH]c2ccccc12)c1ccc(F)c(F)c1,22%,-25%,8%,nt,35%,-21%
Cc1cccc(NS(=O)(=O)c2coc(C(N)=O)c2)c1C,7%,-9%,10%,16%,?,5%
Cc1cc(-c2ccc(C)c(S(=O)(=O)N3CCN(C(=O)c4ccco4)CC3)c2)on1,4%,nt,-16%,9%,?,nt
O=C(Nc1ccc(-c2nc3cccnc3s2)cc1)c1ccc(Br)o1,?,-10%,11µM*,-35%,?,-21%
O=C(CCS(=O)(=O)c1cc(Br)cc2c1N(C(=O)C1CC1)CC2)NCc1ccco1,8.3µM*,nt,?,8%,10%,-9%
CCCCCCOc1ccccc1C(N)=O,22%,?,nt,nt,-5%,?
CC(=O)c1cccc(N=c2scc(-c3ccc(S(=O)(=O)N4CCOCC4)cc3)n2CCO)c1,5.2µM*,?,1µM*,-15%,4.7µM*,?
O=C(O)c1ccc(N=NNc2cccc([N+](=O)[O-])c2)cc1,i,?,32%,3%,?,2%
C/C(=N\NC(=S)Nc1ccccc1)C1Cc2ccccc2C(=O)O1 (configuration not stated),10µM*,-14%,2%,9%,?,-4%
COc1ccc(OC)c(/C=C/C(=O)N2CCCc3ccccc32)c1,-7%,i,10µM*,nt,?,-12%
Clc1ccc(CSc2ccc(-c3cccs3)nn2)cc1,nt,-14%,nt,nt,nt,-2%
Cc1ccc(C(=O)COc2ccccc2-c2ccccc2)cc1,?,-27%,-15%,-7%,7%,-19%
CCOC(=O)C1(c2ccccc2)CCN(CCC(=O)Nc2ccccc2OC)CC1,?,nt,-12%,0%,?,nt
Cc1c(C)c2c(OCC(=O)NCc3ccco3)cc3c(c2oc1=O)CCC(C)(C)O3,27%,-15%,0%,12%,-21%,-21%
Cc1onc(-c2c(Cl)cccc2Cl)c1C(=O)N1CCc2ccccc2C1,10µM*,0%,32%,-18%,7.4µM*,-1%
Cc1c(NC(=O)CN(c2ccc(F)cc2)S(=O)(=O)c2ccccc2)c(=O)n(-c2ccccc2)n1C,-1%,-10%,10%,0%,?,-8%
CCOc1cc(C(=O)N2CCC(CC3CC(c4cccc(Br)c4)=NO3)(C(=O)NCC3CCCCC3)CC2)cc(OCC)c1OCC (configuration not stated),0.37µM*,i,?,-12%,?,-27%
O=c1oc2ccccc2c2c1C1O[C@](c3ccsc3)(Cc3ccccc31)O2,1.7µM*,nt,nt,13%,?,nt
O=C(CCCSc1nc(-c2ccco2)cc(C(F)(F)F)n1)Nc1ccc2c(c1)OCO2,?,nt,4µM*,-38%,?,?
Cc1c(/C=N/NC(=O)CNc2ccccc2)c2ccccn2c1C(=O)c1ccccc1,2.1µM*,-16%,?,?,2.9µM*,-28%
CN(C)c1cccc(C(=O)N2CCCC(CCC(=O)NCc3ccccc3F)C2)c1 (configuration not stated),3.3µM*,-14%,?,-5%,?,-24%
O=C(Nc1cccc(S(=O)(=O)N2CCCC2)c1)c1cccc(OC(F)F)c1,?,-4%,?,nt,9.3µM*,-10%
N=c1n(CCN2CCCCC2)c2ccccc2n1CC(O)COc1ccc(Cl)cc1Cl (configuration not stated),nt,-12%[7.34 µM],nt,nt,nt,-8%[7.34 µM]
O=[N+]([O-])c1ccc2nc(-c3ccc(OC(F)F)cc3)cn2c1,143%,5%,-13%,nt,88%,4%
NC(=O)C1CCN(c2ncc(C(F)(F)F)cc2Cl)CC1,5%,i,11%,nt,29%,-7%
CN(C)CC(=O)Nc1cc(C(F)(F)F)ccc1Cl,17%,i,2%,4%,-17%,-9%
O=C(C1CCC(CNS(=O)(=O)c2cccs2)CC1)N1CCN(c2ccc(Cl)cc2)CC1 (configuration not stated),-18%,?,3.5µM*,13%,177%,?
